Entries with a potency or affinity are not part of this list. Records with an inconclusive call do not appear. Active and inactive are the calls of the source. The rule behind the calls is not given here.
experiment: general cell-killing toxicity readout – plate reader, dry powder samples, cytotoxicity control for PAX8 inhibitor project, dose response (AID 743021); settings: cell line, non-specific cytotoxicity counter-screen; series mostly up to 35 µM

Row | SMILES | outcome
1 | COc1cccc(-c2ccc3c(c2)[C@H]2[C@H](CCN2S(=O)(=O)c2ccccc2F)[C@@H](CO)N3)c1 | inactive
2 | C[C@@H]1CCCCO[C@H](CN(C)Cc2ccc(C(F)(F)F)cc2)[C@@H](C)CN([C@@H](C)CO)C(=O)c2cc(NC(=O)Nc3ccc(F)cc3)ccc2O1 | inactive
3 | C#CCN(C[C@@H]1[C@@H](OC(=O)NCc2ccccc2F)[C@@H](OC(=O)NCc2ccccc2F)Cn2c(=O)ccc(=O)n21)S(=O)(=O)c1ccc(C)cc1 | inactive
4 | C[C@H]1CCCCO[C@H](CN(C)C(=O)Nc2cccc3ccccc23)[C@@H](C)CN([C@@H](C)CO)C(=O)c2cc(NS(=O)(=O)c3ccc(Cl)cc3)ccc2O1 | inactive
5 | C[C@@H]1CN([C@@H](C)CO)S(=O)(=O)c2ccc(C#Cc3ccncc3)cc2O[C@H]1CN(C)C(=O)Nc1ccc2c(c1)OCO2 | inactive
6 | C[C@@H]1CCCCO[C@H](CN(C)Cc2ccc(Cl)c(Cl)c2)[C@@H](C)CN([C@@H](C)CO)C(=O)c2cc(NC(=O)Nc3ccccc3)ccc2O1 | inactive
7 | C[C@@H]1CN([C@H](C)CO)C(=O)c2cc(NS(=O)(=O)c3ccc(Cl)cc3)ccc2O[C@@H](C)CCCCO[C@H]1CN(C)C(=O)Nc1ccc(C(F)(F)F)cc1 | inactive
8 | C[C@H](CO)N1C[C@H](C)[C@@H](CN(C)C(=O)c2ccc3c(c2)OCO3)Oc2cc(C#Cc3ccccc3F)ccc2S1(=O)=O | inactive
9 | C[C@@H]1CCCCO[C@@H](CN(C)Cc2ccc(Cl)c(Cl)c2)[C@@H](C)CN([C@@H](C)CO)C(=O)c2cc(NC(=O)Nc3ccccc3)ccc2O1 | inactive

Reference: PubChem BioAssay
